# From PubChem
# Sampled rows, rich in hits. Any-hit rate of the full collection: about 27%.
# CYP2C19 inh – blocks human cytochrome P450 2C19; actives 21% (n = 96,000); CYP2C19 Supersomes, luciferin-H EGE luminescence, 30 min; inhibition, % at 5 µM; AID 778;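 active = CYP2C19 inhibition above a set limit at 5 µM in the primary screen, cut at about 50% in these data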;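 note: plate controls were negative control wells for no effect and 2.5 mM tranylcypromine positive control for full effect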
# CYP2C19 act – activators of human cytochrome P450 2C19 | P33261 | recombinant CYP2C19, luciferin-H EGE luminescence; active compounds read high; 0 = fully inhibited enzyme, 1 = untreated enzyme | activation factor at 5 µM | 96,000 tested, under 10 active;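 active = activation factor of at least 2 at 5 µM in the primary screen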;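 note: 0 = wells with 2.5 mM tranylcypromine and 1 = vehicle-only wells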
# sEH inhibitor – inhibitors of human soluble epoxide hydrolase; recombinant human sEH enzymatic activity assay; actives 0.34% (n = 91,000); inhibition, % at 2 µM; in the data active = inhibition above about 80%
# sEH act – activators of human soluble epoxide hydrolase; P34913; purified human sEH enzymatic activity, activator screen; activation, % at 2 µM; actives 0.04% (n = 91,000); in the data active = activation above about 37%
# CYP2C9 inhib – blocks human cytochrome P450 2C9. P11712. inhibition, % at 5 µM. CYP2C9 Supersomes, luciferin-H conversion, luminescence. actives 20% (n = 96,000);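 active = blocking of liver enzyme CYP2C9 beyond about 50% at 5 µM, limit read from the data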
# Target sequence (P11712 whole entry, looked up): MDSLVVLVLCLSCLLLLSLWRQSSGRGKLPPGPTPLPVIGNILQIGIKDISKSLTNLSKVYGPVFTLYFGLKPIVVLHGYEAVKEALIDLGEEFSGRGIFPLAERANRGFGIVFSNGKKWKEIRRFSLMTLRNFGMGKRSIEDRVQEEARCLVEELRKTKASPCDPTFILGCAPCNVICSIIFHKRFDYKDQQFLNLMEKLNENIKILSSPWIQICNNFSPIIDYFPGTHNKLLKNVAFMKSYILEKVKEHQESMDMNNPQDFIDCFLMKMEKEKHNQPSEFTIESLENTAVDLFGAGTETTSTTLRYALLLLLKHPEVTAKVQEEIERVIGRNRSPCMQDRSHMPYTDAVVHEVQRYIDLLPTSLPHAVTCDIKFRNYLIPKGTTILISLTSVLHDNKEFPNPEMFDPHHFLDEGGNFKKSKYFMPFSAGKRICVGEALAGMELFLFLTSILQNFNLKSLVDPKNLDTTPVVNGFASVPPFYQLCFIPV
# CYP2C9 activ – CYP2C9 (human) activation; AID 1024; recombinant CYP2C9, luciferin-H conversion, luminescence; active compounds read high; factor 1 = untreated enzyme, 0 = blocked; activation factor at 5 µM; P11712; actives 1.4% (n = 96,000);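 active = activation factor of 2 or more for CYP2C9 at a 5 µM dose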;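 note: 0 = sulfaphenazole-blocked wells and 1 = vehicle-only wells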
# Starred values were filed as active, the others as inactive; . = no result shown.
SMILES,CYP2C19 inh,CYP2C19 act,sEH inhibitor,sEH act,CYP2C9 inhib,CYP2C9 activ
COc1ccc(N2C(=O)CSC23C(=O)N2c4c(cccc43)C(C)=CC2(C)C)cc1 (configuration not stated),98*,0,7,-6,80*,0.2
CC(OC(=O)c1nsc(Cl)c1Cl)C(=O)NCc1ccco1 (configuration not stated),67*,0.3,-14,14,56*,0.4
Cc1ccc(-c2nc(CCN3C(=O)c4ccccc4C3=O)cs2)cc1,52*,0.5,-11,11,30,0.7
COc1ccccc1N1CCN(C(c2cccs2)c2nnnn2C2CCCC2)CC1 (configuration not stated),94*,0.1,1,-2,88*,0.1
O=C(Nc1ccccc1C(=O)N1CCNCC1)c1ccco1,.,.,-11,11,.,.
COC(=O)C1C2C=CC(C3CC23)C1C(=O)OCC(=O)c1ccccc1 (configuration not stated),95*,0,5,-3,57*,0.4
O=C(CSc1nnc(-c2cccs2)n1-c1ccccc1)NCc1ccc2c(c1)OCO2,68*,0.3,10,-11,92*,0.1
CCC(=O)Nn1cnc2c(c1=O)C1(CCCCC1)Cc1ccccc1-2,42,0.6,67,-66,-9,1.1
CCCc1nc2ccccc2n1CCOC,4,1,-6,9,4,1
COCCN1Cc2cccc(C(=O)NCc3cccnc3)c2C1=O,78*,0.2,16,-15,8,0.9
Cc1csc(Sc2ccc([N+](=O)[O-])cc2C(=O)OCC(=O)NC(=O)NC(C)(C)C)n1,19,0.8,9,-8,72*,0.3
CC(=O)C(Sc1nn(C)c(=S)s1)C(=O)Nc1ccccc1 (configuration not stated),20,0.8,.,.,96*,0
CCn1c(SCC(=O)c2cc(C)n(CC3CCCO3)c2C)nc2ccccc21 (configuration not stated),76*,0.2,5,-6,2,1
Cc1cc2ccccc2c(=O)n1CC(=O)Nc1ccc2c(c1)OCCO2,56*,0.4,11,-9,63*,0.4
O=C(CCc1ccccc1)NCCCN1CCOCC1,8,0.9,11,-11,3,1
COC(=O)c1cc(Br)c(=O)n(-c2ccc(OC)cc2)c1,55*,0.4,1,-3,12,0.9
Cc1ccc2c(c1)NC(=O)C(CC(=O)NC1CCCCC1C)O2 (configuration not stated),6,0.9,10,-11,-23,1.2
N#Cc1nc(-c2cccs2)oc1N1CCN(Cc2ccccc2)CC1,19,0.8,1,0,-17,1.2
Cn1c(=O)oc2cc(S(=O)(=O)Nc3cccc(C(=O)O)c3)ccc21,-21,1.2,-5,8,-32,1.3
CC(C)(C)NS(=O)(=O)c1ccc(CCC(=O)NCc2ccc3c(c2)OCO3)cc1,.,.,28,-29,.,.
CCOC(=O)c1c(C)oc2c1c(C(c1cccnc1)N1CCN(C)CC1)c(O)c1ccccc12 (configuration not stated),63*,0.4,.,.,16,0.8
O=C(NCc1ccco1)C1CC(c2c(Cl)cccc2Cl)=NO1 (configuration not stated),32,0.7,0,-2,-134,2.3*
COc1ccc(S(=O)(=O)N2CCCN(CC(=O)Nc3ccc(OC)c(Cl)c3)CC2)cc1,59*,0.4,11,-12,-6,1.1
COc1ccc(-c2csc(NC(=O)c3nc(-c4ccccc4)oc3C)n2)cc1,31,0.7,2,2,20,0.8
C=C(C)COc1ccc(-c2[nH]ncc2-c2ccc(OC)c(OC)c2)c(O)c1,10,0.9,8,-7,33,0.7
SMILES,CYP2C19 inh,CYP2C19 act,sEH inhibitor,sEH act,CYP2C9 inhib,CYP2C9 activ
CCn1c2ccccc2c2cc(NC(=O)C(C)Oc3ccccc3)ccc21 (configuration not stated),61*,0.4,-10,8,39,0.6
C=CCSc1nnc(NC(=O)COc2ccc3ccccc3c2)s1,26,0.7,10,-11,21,0.8
CCC(C)NC(=O)CSc1nc2ccc(N3CCOCC3)cc2c(=O)n1CCc1ccccc1 (configuration not stated),1,1,.,.,5,0.9
CCNC(=O)c1sc(-c2ccccc2)nc1C,56*,0.4,.,.,-10,1.1
N#Cc1ccccc1Cn1c(=O)n(Cc2ccc(C(=O)NCc3ccco3)cc2)c(=O)c2sccc21,-8,1.1,.,.,36,0.6
O=C(COC(=O)c1ccc(Br)o1)NCCCc1ccccc1,48,0.5,.,.,71*,0.3
C=CCn1c(N)c(C(=O)OC(C)(C)C)c2nc3ccccc3nc21,63*,0.4,-2,3,77*,0.2
O=C(C1CCN(S(=O)(=O)c2ccc3ccccc3c2)CC1)N1CCN(c2ncccn2)CC1,71*,0.3,-7,7,-71,1.7
CC1CC(C)CN(C(=O)CSc2nnc(-c3ccc(Cl)cc3)o2)C1 (configuration not stated),81*,0.2,.,.,6,0.9
CCOC(=O)c1ccc(Nc2nc(C(=O)OCC)nc3ccccc23)cc1,56*,0.4,8,-8,37,0.6
O=C(NCc1ccco1)c1ccccc1F,-11,1.1,6,-9,8,0.9
O=C(c1ccccc1)c1nc[nH]c1C(=O)Nc1ccccc1,15,0.9,21,-20,9,0.9
O=C(CNS(=O)(=O)c1ccc(Br)s1)N1CCN(c2ncccn2)CC1,42,0.6,10,-4,61*,0.4
Brc1ccc2c(c1)C(c1ccc(N3CCOCC3)cc1)=NNC(c1cccs1)=N2,41,0.6,-11,10,50,0.5
COC(=O)c1ccccc1NS(=O)(=O)c1ccc2c3c(cccc13)C(=O)N2,76*,0.2,-10,9,100*,0
O=C(Nc1nccs1)c1sc2cc(Cl)ccc2c1Cl,57*,0.4,-6,7,33,0.7
COc1ccc(OCCCC(=O)N2CCCc3ccccc32)cc1,98*,0,-10,11,83*,0.2
CCOC(=O)c1sc(=S)n(-c2ccc(Cl)cc2)c1SC,-1,1,-5,7,27,0.7
Cc1[nH]nc2c1C(c1ccc(Cl)cc1)C(C#N)=C(N)O2 (configuration not stated),53*,0.5,6,-6,43,0.6
COc1ccc(-n2c(NCCN(C)C)nc3sc4c(c3c2=O)CCCCC4)cc1,10,0.9,15,-14,30,0.7
CCOC(=O)C1C(=O)CC(=O)CC1CC(C)SCC (configuration not stated),6,0.9,12,-11,-10,1.1
COc1ccc(/C=C(/NC(=O)c2ccccc2)C(=O)N/N=C/c2cccs2)cc1OC,29,0.7,4,-3,3,1
O=C(OCC#CCSc1nc2ccccc2o1)c1ccco1,74*,0.3,-1,2,57*,0.4
Cc1cccc(C2=N/C(=C\c3cccnc3)C(=O)O2)c1,8,0.9,1,-3,-16,1.2
CCOC(=O)Nc1ccc(S(=O)(=O)NCc2ccccc2)cc1,19,0.8,7,-7,7,0.9
COc1ccccc1OCC(=O)Nc1cccc(-c2nc3ccccc3o2)c1,30,0.7,8,-6,48,0.5
Cc1ccc(-c2cccc(NC(=O)C3C4C=CC(C4)C3C(=O)O)c2)o1 (configuration not stated),-3,1,9,-7,2,1
